Reference: publication PMC4336329 (PLoS ONE, 2015)
Hit rate of the full screen: of about 310,000 compounds, about 14,000 (4.5%) showed an effect of 50% or more. Effects have a minus sign here. The sample as a whole holds a higher share of strong results than the screen did.

molecular target: human ether-à-go-go-related gene (hERG) potassium channel (human, UniProt Q12809); assay: primary screen, population patch clamp on CHO cells stably expressing hERG; higher = less effect of the substance
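Further: peak tail current of the secondary pulse compared with the same well before compound.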

Sequence of human ether-à-go-go-related gene (hERG) potassium channel (Q12809 whole entry, looked up): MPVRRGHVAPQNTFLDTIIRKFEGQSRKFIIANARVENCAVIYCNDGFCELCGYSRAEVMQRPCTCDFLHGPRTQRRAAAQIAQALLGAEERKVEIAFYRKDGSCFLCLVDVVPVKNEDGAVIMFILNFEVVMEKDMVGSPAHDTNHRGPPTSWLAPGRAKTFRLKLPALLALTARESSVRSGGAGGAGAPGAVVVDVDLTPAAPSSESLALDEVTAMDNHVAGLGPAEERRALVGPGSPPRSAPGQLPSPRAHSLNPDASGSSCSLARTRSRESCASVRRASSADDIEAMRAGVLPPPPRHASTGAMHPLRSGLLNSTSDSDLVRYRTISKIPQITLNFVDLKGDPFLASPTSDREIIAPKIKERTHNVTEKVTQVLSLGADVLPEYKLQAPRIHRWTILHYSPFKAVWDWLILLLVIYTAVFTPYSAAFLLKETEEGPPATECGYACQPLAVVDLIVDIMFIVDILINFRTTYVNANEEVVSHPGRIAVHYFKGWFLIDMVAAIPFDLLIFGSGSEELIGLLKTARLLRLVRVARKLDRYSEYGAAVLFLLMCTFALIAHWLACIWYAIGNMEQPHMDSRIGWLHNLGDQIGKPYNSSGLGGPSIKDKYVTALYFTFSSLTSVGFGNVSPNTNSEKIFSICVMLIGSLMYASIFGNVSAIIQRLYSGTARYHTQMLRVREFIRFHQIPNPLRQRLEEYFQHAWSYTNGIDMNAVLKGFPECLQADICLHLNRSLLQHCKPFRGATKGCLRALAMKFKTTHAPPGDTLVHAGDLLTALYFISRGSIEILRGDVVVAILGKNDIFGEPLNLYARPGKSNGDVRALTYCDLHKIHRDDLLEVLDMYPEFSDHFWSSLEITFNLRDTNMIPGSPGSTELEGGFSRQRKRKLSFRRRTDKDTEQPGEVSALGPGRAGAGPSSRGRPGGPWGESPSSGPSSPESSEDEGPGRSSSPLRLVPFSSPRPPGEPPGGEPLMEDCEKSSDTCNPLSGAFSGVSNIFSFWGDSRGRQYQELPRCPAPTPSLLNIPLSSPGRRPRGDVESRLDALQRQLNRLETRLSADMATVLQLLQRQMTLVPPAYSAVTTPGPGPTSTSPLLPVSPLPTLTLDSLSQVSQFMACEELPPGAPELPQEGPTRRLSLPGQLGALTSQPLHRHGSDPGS

| SMILES | hERG current change (%, negative = inhibition) at 10uM [%] |
| --- | --- |
| Cc1ccc(/C=C/C(=O)NCCc2c[nH]c3ccccc23)o1 | -7.78 |
| O=C(Cn1cnc2c(NC(=O)OCc3ccccc3)ncnc21)NCCN1CCOCC1 | 1.26 |
| COc1ccccc1CCC(=O)N(C)C1CCCN(Cc2ccccc2F)C1 (stereo not drawn) | -28 |
| Clc1ccc(-c2nc3cnccn3c2Nc2ccc3c(c2)OCO3)cc1 | -18.4 |
| O=c1cc(CSc2nnc(COc3cccc4ccccc34)o2)c2ccccc2[nH]1 | 22.2 |
| COc1ccc2nc(SCc3cccc(C)c3)nc(C)c2c1 | -10.9 |
| CCOc1ccc(NC(=O)CSc2nc3ccccc3c(=O)n2CCNC(C)=O)cc1 | -6.93 |
| Cc1cc(C)c2sc(N(CCCN(C)C)C(=O)c3ccc(S(=O)(=O)N(C)C4CCCCC4)cc3)nc2c1.Cl | -81.4 |
| CCc1noc(C)c1C(=O)OCC(=O)NCc1ccccc1 | 2.29 |
| COc1ccc(Cl)cc1N(CC(=O)Nc1ccc2c(c1)OCO2)S(C)(=O)=O | -24 |
| Cc1ccc(SCCOCCN2CCOCC2)cc1.Cl | -1.55 |
| Cc1ccc(C)c(S(=O)(=O)NC(C)C(=O)Nc2ccc(-c3nc4ccccc4s3)cc2)c1 (stereo not drawn) | 2.9 |
| Cc1cccc(NCC(=O)N/N=C\c2cccc(Oc3ccccc3)c2)c1 | 20.1 |
| CCN(CC(=O)NC(c1ccccc1)c1ccccc1)Cc1nc2ccccc2c(=O)[nH]1 | -32.4 |
| O=S(=O)(c1ccc(OC(F)(F)F)cc1)N1CCC(O)(c2cccc(C(F)(F)F)c2)CC1 | -4.35 |
| Cn1cnnc1SC(C(=O)Nc1cc(Cl)cc(Cl)c1)c1ccccc1 (stereo not drawn) | 20.9 |
| CCn1c(SCC(=O)NC2CCCC2)nnc1-c1ccncc1 | 16.4 |
| OCCC1CN(CC2CC2)CCN1Cc1ccc(F)c(F)c1 (stereo not drawn) | -25.5 |
| c1ccc(Cn2c(NCc3ccco3)nc3ccccc32)cc1 | -51 |
| CCOc1ccc(C(=O)N2CCCCCC2)cc1 | 2.03 |

| SMILES | hERG current change (%, negative = inhibition) at 10uM [%] |
| --- | --- |
| CCOC(=O)N1CCN(C(=O)c2cc3cc(F)ccc3[nH]2)CC1 | -19.8 |
| CC(C)Oc1ccc(CN2CCC(n3nccc3NC(=O)c3cccnc3)CC2)cc1 | -70.4 |
| COc1cccc(CN2CCN(C(c3ccccc3)c3ccccc3)CC2)c1O.O=C(O)C(=O)O | -64.5 |
| CCC(CC)C(=O)N1CC(=O)Nc2ccc(F)cc2C1c1ccc(F)cc1 (stereo not drawn) | -27.8 |
| CN(C)CC1CCCCC1OC(=O)/C=C/c1ccc(Cl)cc1Cl.Cl (stereo not drawn) | -32.4 |
| COc1ccc(S(=O)(=O)N2CCC(C(=O)N3CCN(C)CC3)CC2)cc1OC | 17.3 |
| CCc1cccc2c(C(=O)COC(=O)c3nn(C)c(=O)c4ccccc34)c[nH]c12 | -65.6 |
| O=C(Cn1nc(-c2cccc(Cl)c2)ccc1=O)Nc1ccccc1Br | 10.7 |
| CCCOc1ccc(-c2c(C(=O)N/N=C/c3ccccc3OCC)nnn2-c2nonc2N)cc1 | 22.7 |
| Cc1cccc(CCNc2nc3ccc(C)cc3n3cnnc23)c1 | 17.3 |
| N#Cc1nc(-c2ccc([N+](=O)[O-])cc2)oc1N1CCCCC1 | 14.5 |
| O=C(Cn1nnc(-c2ccccc2)n1)N1CCN(S(=O)(=O)c2ccc(Cl)cc2)CC1 | 3.96 |
| CCN(Cc1ccccc1)C(=O)CCc1nc(CN2CCN(C(=O)c3ccc([N+](=O)[O-])cc3)CC2)no1 | -64.2 |
| Cc1ccc(SCCC(=O)NCc2ccncc2)cc1 | -61.9 |
| CN(C)c1cccc(C(=O)OC(C(=O)Nc2ccc(Cl)cc2C(F)(F)F)c2ccccc2)c1 (stereo not drawn) | -3.78 |
| Cc1ccc(SCC(=O)Nc2ccc(N3CCOCC3)cc2)c(C)c1 | 10.5 |
| COc1ccc(NC(=O)CNc2cc(C)ccc2C)cc1S(=O)(=O)N1CCOCC1 | -8.85 |
| O=C(CCn1cccn1)Nc1ccc(-c2ccno2)cc1 | 14.4 |
| O=C(Nc1sc2c(c1C(=O)O)CCCC2)c1ccccc1Cl | 11.9 |
| COc1cccc(CC(=O)N2CCC(n3nccc3NC(=O)C3CCOC3)CC2)c1 (stereo not drawn) | 21.7 |

| SMILES | hERG current change (%, negative = inhibition) at 10uM [%] |
| --- | --- |
| COc1ccc(-c2cc(C(F)(F)F)nc(SCCC(=O)NCc3ccccc3)n2)cc1 | -14.5 |
| O=C(COC(=O)c1ccccc1NC(=O)c1ccco1)NC1CCS(=O)(=O)C1 (stereo not drawn) | -2.03 |
| Cn1cc(/C=N/NC(=O)c2cccc([N+](=O)[O-])c2)c2ccccc21 | 14.8 |
| O=[N+]([O-])c1ccc(N(CC2CO2)S(=O)(=O)c2ccccc2)cc1 (stereo not drawn) | -43.9 |
| CCOc1ccc2nc(N3CCC(C(=O)N4CCN(C(=O)c5ccco5)CC4)CC3)sc2c1 | -81.7 |
| CCOc1ccc(C(=O)NCc2cccnc2)cc1[N+](=O)[O-] | -76 |
| COC(=O)C1C2c3ccccc3OC1(C)N=c1s/c(=C/c3cn(C)nc3C)c(=O)n12 (stereo not drawn) | 11.2 |
| NC(=O)c1ccc(-n2nnnc2SCC(=O)Nc2ccccc2-c2ccccc2)cc1 | -58.1 |
| O=C(CS(=O)(=O)c1c[nH]c2ccccc12)Nc1ccc(F)cc1 | -21.8 |
| O=C(O)c1cc2c(ccc3ccccc32)o1 | 4.33 |
| Cc1ccc(C(=O)N/C(=C/c2cccs2)C(=O)NCc2ccco2)cc1 | -15.8 |
| COc1ccc(CN2CCCC(C(=O)N3CCCCC3)C2)c(OC)c1.O=C(O)C(=O)O (stereo not drawn) | -26.7 |
| CC(C)CCNC(=O)CCc1nnc2n(CCCOC(C)C)c(=O)c3ccccc3n12 | -26.7 |
| CC(N)Cc1cn(Cc2ccccc2)c2ccccc12.Cl (stereo not drawn) | -7.76 |
| CCOC(=O)CCNC(=O)N1CCCC(N(C)CCc2ccccc2)C1 (stereo not drawn) | -49.4 |
| COc1ccc(COc2ccc3ccc(=O)oc3c2)cc1 | 9.33 |
| CC[n+]1ccccc1/C=C1\Sc2ccc(C)cc2N1C.[I-] | -62.5 |
| CSc1nc(C)cc(Oc2ccc(OCCOc3ccccc3)nn2)n1 | -23.2 |
| Cc1ccc(S(=O)(=O)NCC(=O)OCC(=O)c2cccs2)cc1 | 0.259 |
| CC(=NCCCn1ccnc1)c1c(-c2ccccc2)[nH]n(-c2nc3ccccc3s2)c1=O | -70.8 |
